Compound activity as filed in PubChem BioAssay.
In the library only some 1.3% were active in any assay of this set; here they are far more common.
LRH-1 inv ag = LRH-1 (NR5A2) inverse agonists, primary screen, cell-based, luminescence, HEK293T, StAR-luciferase reporter | Nuclear receptor subfamily 5 group A member 2 (Homo sapiens), O00482 | LRH-1 transfected, 24 h | inhibition, % at 3.6 µM | hit rate 0.13% among 360,000;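 active means inhibition above the mean inhibition of all tested compounds plus 3 SD, cut at about 73% in these data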;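 further: 0% = DMSO wells and 100% = reporter-only cells lacking LRH-1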
NR2F2 inh = NR2F2 transcriptional activity inhibitors, primary screen, cell-based, luciferase reporter, HEK293T, luminescence; HEK293T NGFI-A luciferase reporter; inhibition, % at 8.6 µM; hit rate 0.7% among 370,000;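 active means inhibition above a per-plate cutoff, mean inhibition of test wells between control levels plus 3 SD, cut at about 38% in these data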;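 further: cells cotransfected with COUP-TFII expression vector driving the NGFI-A reporter; 0% = median of COUP-TF2 test wells and 100% = reporter-only cells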
SRC2 inh = inhibition of GAL4-SRC2 driven luciferase reporter, primary screen, SRC2 inhibitor project, cell-based, luminescence; Nuclear receptor coactivator 2 (Homo sapiens), Q15596; HEK293 GAL4-SRC2 luciferase reporter; inhibition, % at 9 µM; hit rate 0.17% among 370,000; AID 651957, 2012;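 active means inhibition above the mean inhibition of all tested compounds plus 3 SD, set per campaign, cut at about 52% in these data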;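 further: 0% = DMSO treated cells and 100% = cells given Gossypol at 36 µM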
Gli-Sufu block = Gli-Sufu pathway antagonists, primary screen, luciferase luminescence, Sufu-KO-LIGHT cells, uHTS | Sufu-KO-LIGHT fibroblasts, Gli luciferase reporter luminescence | inhibition, % at 5 µM | hit rate 0.74% among 340,000 | AID 588413, 2011;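 active means inhibition above about 55%, limit read from the data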;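 further: 0% = DMSO-treated cells and 100% = wells with medium but no cells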
NCOA3 inh = SRC3 coactivator transcriptional activity inhibitors, primary screen, cell-based, luminescence; AID 588352, 2011; inhibition, % at 3.6 µM; HEK293 GAL4-SRC3 luciferase reporter; hit rate 0.17% among 360,000;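 active means inhibition above a per-campaign cutoff, the mean of all compounds plus 3 SD, cut at about 60% in these data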;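 further: 0% = DMSO-treated cells and 100% = gossypol-treated cells at 36 µM; higher means less SRC3-driven luciferase light from the GAL4 reporter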
SRC1 inh = SRC1 coactivator transcriptional activity inhibitors, primary screen, cell-based, luminescence; inhibition, % at 3.6 µM; hit rate 0.12% among 360,000; AID 588354, 2011; Nuclear receptor coactivator 1 (Homo sapiens), Q15788; HEK293 GAL4-SRC1 luciferase reporter;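 active means inhibition above the campaign mean plus 3 SD, with each screening campaign given its own cutoff, cut at about 60% in these data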;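 further: 0% = DMSO treated cells and 100% = gossypol at 36 µM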
Gli-Sufu confirm = Gli-SUFU pathway antagonists, confirmation, single concentration, luciferase luminescence, Sufu-KO-LIGHT cells | shares compounds with Gli-Sufu block | hit rate 40% among 2,500 | inhibition, % at 5 µM | Gli luciferase reporter | AID 602428, 2012;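 active means mean inhibition at 5 µM reaching about 45%, limit read from the data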;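 further: plate controls were DMSO-treated cells for no effect and wells lacking cells for full effect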
SufuKO cytotox = cytotoxicity in Sufu-KO-LIGHT cells, confirmation, cytotoxicity control for Gli-SUFU antagonist project, cell-based, ATP luminescence, single concentration; shares compounds with Gli-Sufu block; cytotoxicity, % at 5 µM; hit rate 32% among 2,500; AID 651994, 2013;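 active means mean cytotoxicity at 5 µM above about 25%, limit read from the data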;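 further: cells exposed to compound overnight for roughly 16 to 18 hours; plate controls were DMSO wells with cells for no effect and medium without cells for full effect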
Wnt3a cs = Wnt3a reporter signal inhibition, confirmation, counter-screen for Gli-SUFU antagonist project, Wnt-LIGHT cells, luminescence, single concentration. AID 651995, 2013. inhibition, % at 6.25 µM. Wnt3a-driven luciferase reporter. hit rate 20% among 2,500. shares compounds with Gli-Sufu block;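 active means mean inhibition above about 25%, limit read from the data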
An asterisk follows results filed as active; nt = no result given.

SMILES | LRH-1 inv ag | NR2F2 inh | SRC2 inh | Gli-Sufu block | NCOA3 inh | SRC1 inh | Gli-Sufu confirm | SufuKO cytotox | Wnt3a cs
CC(=O)Nc1ccc(OCC(C)CN2CCC(C(O)(c3ccccc3)c3ccccc3)CC2)cc1 (stereo not drawn) | nt | -28 | -1 | nt | nt | nt | nt | nt | nt
O=C(Nc1nc2c(s1)C(=O)CCC2)c1ccccc1 | -137 | -21 | -33 | 70* | -52 | -95 | -66 | 29* | 2
Cc1ccc(/C=C2\SC(=S)N(CCCC(=O)Nc3ccccc3C(=O)O)C2=O)cc1 | 5 | 15 | 66* | 22 | 18 | 23 | nt | nt | nt
Cn1c2ccccc2c(=O)c2ccc(C#CC3(N)CCCCC3)cc21 | -132 | -64 | -192 | 16 | -59 | -59 | nt | nt | nt
CC(=O)Nc1cc(-c2cccc(NS(C)(=O)=O)c2)cn2c(-c3cccc(C(C)=O)c3)cnc12 | 38 | -12 | -16 | nt | 13 | -22 | nt | nt | nt
COc1ccc(-c2c(-c3cc(OC)c(OC)c(OC)c3)noc2C)cn1 | -3 | nt | nt | 30 | -8 | -4 | nt | nt | nt
Cc1nn(-c2ccccc2)c2sc(C(=O)NCCc3ccc(Cl)cc3)cc12 | nt | -9 | -1 | nt | nt | nt | nt | nt | nt
COc1cc2c(c(OC)c1OC)-c1ccc(OC)c(=O)cc1C(NC(C)=O)CC2 (stereo not drawn) | 28 | -79 | -9 | 45 | 24 | -14 | nt | nt | nt
O=c1[nH]cnc2c1sc1nc(-c3ccccc3)c3c(c12)CCCC3 | -8 | -5 | -6 | 9 | 7 | 2 | nt | nt | nt
CC1(c2nnnn2-c2ccc(F)cc2)CCCC(=O)N1CCc1c[nH]c2ccccc12 (stereo not drawn) | nt | -34 | 1 | nt | nt | nt | nt | nt | nt
CCN(CC)S(=O)(=O)c1cccc(NC(=O)CNc2cccc(S(=O)(=O)N3CCOCC3)c2)c1 | 41 | nt | nt | 63* | 28 | 27 | 69* | 25* | 29*
CCc1ccc(C(CNC(=O)c2ccc3c(=O)n(-c4ccccc4F)c(=S)[nH]c3c2)N(C)C)cc1 (stereo not drawn) | -12 | 21 | 0 | 59* | 5 | 16 | 29 | 5 | 1
O=C(NCC(c1ccco1)N1CCCC1)c1sc2ccccc2c1Cl (stereo not drawn) | -34 | 1 | 5 | 51 | -16 | -1 | 16 | 11 | -81
Cc1cc(NC(=O)CSc2nc3c([nH]c4ccccc43)c(=O)n2-c2ccccc2F)no1 | 15 | -4 | 9 | 58* | -26 | -12 | 56* | 23 | 19
O=C(NCCCN1CCOCC1)c1ccc2c(=O)n(Cc3ccc(Cl)cc3)c(=S)[nH]c2c1 | -11 | 21 | 21 | 50 | -5 | -13 | 23 | 25* | -49
Cc1ccc(NC(=O)OCCCN2C(=O)CCC23CCC(C)CC3)cc1 (stereo not drawn) | nt | -4 | 4 | nt | nt | nt | nt | nt | nt
CCOC(=O)c1sc(NC(=O)c2cc(-c3ccccc3C)nc3ccccc23)c(C#N)c1C | 5 | 8 | -3 | 63* | 5 | 0 | 82* | 20 | 74*
CC(=O)N(C)c1cccc(-c2ccc3nnc(C)n3n2)c1 | 0 | -5 | 2 | 56* | 7 | 2 | 16 | 2 | 23
CC1Cc2ccccc2N1C(=O)C1CCCN1S(=O)(=O)c1ccc(Cl)cc1 (stereo not drawn) | 33 | 4 | 12 | 99* | 0 | 15 | 20 | 14 | -32
O=C(COC(=O)c1cnccn1)c1cccc([N+](=O)[O-])c1 | -4 | 5 | -2 | 50 | 10 | 0 | 19 | 16 | 0
